Reference: PubChem BioAssay (NCI)
About 83,000 compounds went through this panel and 20% of them were active in at least one assay; those are over-represented in the sample as a whole.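 Compound tested at a single concentration for 48 hours in 96-well plates; a percent growth value below 10 was scored as active.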 Active and inactive are the calls of the source.

Assays:
Assay in all cases: NCI-60 one-dose screen, 48 h (100 = growth as untreated, 0 = no growth, -100 = all killed)
NCI-H23 lung = conditions: 10 µM unless noted
NCI-H226 lung = conditions: 10 µM unless noted
NCI-H322M lung = conditions: 10 µM unless noted
HOP-62 NSCLC = conditions: 10 µM unless noted
NCI-H460 lung = conditions: 10 µM unless noted
HOP-92 NSCLC = conditions: 10 µM unless noted
NCI-H522 lung = conditions: 10 µM unless noted
A549/ATCC NSCLC = conditions: 10 µM unless noted
786-0 renal = conditions: 10 µM unless noted
COLO 205 colon = conditions: 10 µM unless noted
DU-145 prostate = conditions: 10 µM unless noted
MALME-3M melanoma = conditions: 10 µM unless noted
MDA-MB-231 breast = conditions: 10 µM unless noted
RXF 393 renal = conditions: 10 µM unless noted
SF-268 CNS = conditions: 10 µM unless noted
SF-295 CNS = conditions: 10 µM unless noted
SF-539 CNS = conditions: 10 µM unless noted
UACC-257 melanoma = conditions: 10 µM
M14 melanoma = conditions: 10 µM unless noted

Measured: growth

CCN1CCN(Cc2ccc(C(=O)Nc3nc4ccc(Oc5ccnc(C(=O)NC)c5)cc4s3)cc2C(F)(F)F)CC1
active: COLO 205 colon -43% | MALME-3M melanoma -5.31% | SF-539 CNS -42.2% | UACC-257 melanoma -2.29% | M14 melanoma -4.9%
inactive: NCI-H23 lung 42% | NCI-H226 lung 76.3% | NCI-H322M lung 66.1% | HOP-62 NSCLC 63.9% | NCI-H460 lung 26.2% | HOP-92 NSCLC 37.4% | NCI-H522 lung 58.9% | A549/ATCC NSCLC 60.1% | 786-0 renal 39.5% | DU-145 prostate 79.3% | MDA-MB-231 breast 52% | RXF 393 renal 25% | SF-268 CNS 78.1% | SF-295 CNS 35.1%

CS(=O)(=O)c1ccc2c(c1)c1c(n2S(=O)(=O)c2ccc(Cl)cc2)CCCC1
active: NCI-H460 lung 9.54% | NCI-H522 lung -44.5% | COLO 205 colon -36.3% | RXF 393 renal -0.699% | SF-539 CNS 2.97%
inactive: NCI-H23 lung 36.3% | NCI-H226 lung 53.6% | NCI-H322M lung 49.1% | HOP-62 NSCLC 38.5% | HOP-92 NSCLC 32.7% | A549/ATCC NSCLC 48.7% | 786-0 renal 40.4% | DU-145 prostate 22.9% | MALME-3M melanoma 54.5% | MDA-MB-231 breast 29.8% | SF-268 CNS 63.3% | SF-295 CNS 21% | UACC-257 melanoma 60.6% | M14 melanoma 26.3%

COC(=O)c1nc(-c2ccc(C)cc2)oc1S(=O)(=O)N1CCN(c2oc(-c3ccccc3)nc2C#N)CC1
inactive: NCI-H23 lung 102% | NCI-H226 lung 101% | NCI-H322M lung 103% | HOP-62 NSCLC 112% | NCI-H460 lung 103% | HOP-92 NSCLC 106% | NCI-H522 lung 92.2% | A549/ATCC NSCLC 102% | 786-0 renal 102% | COLO 205 colon 107% | DU-145 prostate 104% | MALME-3M melanoma 98.6% | MDA-MB-231 breast 102% | RXF 393 renal 109% | SF-268 CNS 98% | SF-295 CNS 103% | SF-539 CNS 98.6% | UACC-257 melanoma 111% | M14 melanoma 74%

Cn1cc(-c2nn3cc(-c4cccnc4)nc3s2)c2ccccc21
inactive: NCI-H23 lung 30.1% | NCI-H226 lung 30.2% | NCI-H322M lung 55.3% | HOP-62 NSCLC 39.1% | HOP-92 NSCLC 26.1% | A549/ATCC NSCLC 44% | 786-0 renal 59.7% | DU-145 prostate 58.3% | MALME-3M melanoma 22.5% | MDA-MB-231 breast 31.7% | RXF 393 renal 54.3% | SF-268 CNS 66.7% | SF-295 CNS 40.7% | SF-539 CNS 26.5% | M14 melanoma 14.5%
active: NCI-H460 lung 9.94% | NCI-H522 lung -12.9% | COLO 205 colon -2.12%

COc1ccc([C@H]2[C@H](O)C(=O)N2c2cc(OC)c(OC)c(OC)c2)cc1Cl
active: NCI-H460 lung 1.57% | HOP-92 NSCLC -6.45% | NCI-H522 lung -39.7% | COLO 205 colon -79.3% | SF-295 CNS 5.44% | SF-539 CNS -9.87%
inactive: NCI-H23 lung 29.9% | NCI-H226 lung 21.6% | NCI-H322M lung 49.1% | HOP-62 NSCLC 23.1% | A549/ATCC NSCLC 19.1% | 786-0 renal 22.1% | DU-145 prostate 18.3% | MALME-3M melanoma 65.9% | MDA-MB-231 breast 26.9% | RXF 393 renal 24.3% | SF-268 CNS 44.7% | UACC-257 melanoma 40.8% | M14 melanoma 10.3%

C=CCn1c(SCC(=O)Nc2cccc(C(=O)/C=C/c3ccccc3Cl)c2)nc2ccccc2c1=O
inactive: NCI-H23 lung 94.7% | NCI-H226 lung 91.8% | NCI-H322M lung 92% | HOP-62 NSCLC 108% | NCI-H460 lung 93% | HOP-92 NSCLC 70.7% | NCI-H522 lung 84.8% | A549/ATCC NSCLC 86.2% | 786-0 renal 88% | COLO 205 colon 113% | DU-145 prostate 93.7% | MALME-3M melanoma 96.9% | MDA-MB-231 breast 93.8% | RXF 393 renal 94.3% | SF-268 CNS 88.4% | SF-295 CNS 93.8% | SF-539 CNS 86.6% | UACC-257 melanoma 107% | M14 melanoma 87.5%

COc1cc2c3c(n(CCCN4CCCCC4)c(=O)c2cc1OC)-c1cc2c(cc1C3=O)OCO2
active: NCI-H23 lung -91.9% | NCI-H226 lung -61.6% | NCI-H322M lung -96.4% | HOP-62 NSCLC -71.4% | NCI-H460 lung -84.7% | HOP-92 NSCLC -77.4% | NCI-H522 lung -80.2% | A549/ATCC NSCLC -58.4% | 786-0 renal -55.9% | COLO 205 colon -88.8% | DU-145 prostate -92.2% | MALME-3M melanoma -78.5% | MDA-MB-231 breast -77.1% | RXF 393 renal -73.9% | SF-268 CNS -55.5% | SF-295 CNS -75.6% | SF-539 CNS -89.3% | M14 melanoma -89.5%

COc1ccc(/C(C)=C(\c2ccc(Cl)cc2)c2ccc(OCCN)cc2)cc1
inactive: NCI-H23 lung 82.2% | NCI-H226 lung 92% | NCI-H322M lung 79.3% | HOP-62 NSCLC 106% | NCI-H460 lung 60.8% | HOP-92 NSCLC 61.6% | NCI-H522 lung 102% | A549/ATCC NSCLC 88.9% | 786-0 renal 81.7% | COLO 205 colon 32.6% | DU-145 prostate 87.2% | MALME-3M melanoma 83% | MDA-MB-231 breast 67.1% | RXF 393 renal 68.3% | SF-268 CNS 89.4% | SF-295 CNS 103% | SF-539 CNS 90% | UACC-257 melanoma 94.7% | M14 melanoma 81.4%
